# Experiments:
# Assay in all cases: DAPPL (digital affinity profiling via proximity ligation, sequencing); 10 mM Tris-HCl pH 7.5, 50 mM NaCl, 1 mM DTT, 4% glycerol, room temperature, 30 min; GST-TFs on glutathione beads, 16-mer random dsDNA library, 0.1% formaldehyde crosslink after washing; high values mean tight binding
# FLI1 = target: T1, FLI1 (Homo sapiens, UniProt Q01543 1-452); conditions: protein: recombinant; tags: N-terminal GST; dsDNA, one strand shown
# T1 sequence: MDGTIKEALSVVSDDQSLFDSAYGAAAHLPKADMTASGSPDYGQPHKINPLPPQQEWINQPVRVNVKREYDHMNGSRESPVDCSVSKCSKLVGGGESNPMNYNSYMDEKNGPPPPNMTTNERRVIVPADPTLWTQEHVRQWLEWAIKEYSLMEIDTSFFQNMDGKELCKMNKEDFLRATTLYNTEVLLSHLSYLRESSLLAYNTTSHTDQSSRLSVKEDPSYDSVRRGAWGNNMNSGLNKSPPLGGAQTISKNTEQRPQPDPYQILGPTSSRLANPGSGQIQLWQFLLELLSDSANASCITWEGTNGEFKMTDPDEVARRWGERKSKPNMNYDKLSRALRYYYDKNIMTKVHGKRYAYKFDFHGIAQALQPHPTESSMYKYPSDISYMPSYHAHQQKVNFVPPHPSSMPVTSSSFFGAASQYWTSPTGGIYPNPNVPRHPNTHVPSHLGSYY
# In short: (§1)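 In yeast, human transcription factors were expressed with a GST fusion, then pulled down on glutathione beads and given DNA barcodes. Pooled with a tag-only sample, they were exposed to 200 nmole of a 16-mer random double-stranded DNA library (Tris/NaCl/DTT/glycerol buffer, room temperature, 30 min), washed, crosslinked with 0.1% formaldehyde, proximity-ligated using BsaI/T4 ligase for 1 h at 37 °C, PCR-amplified and read on an Illumina NextSeq500. Each hexamer's frequency of reads for a factor, divided by the matching frequency for the tag-only sample, gives the binding signal.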
# ELK1 = target: T2, ELK1 (Homo sapiens, UniProt P19419 1-428); conditions: protein: recombinant; tags: N-terminal GST; dsDNA, one strand shown
# T2 sequence: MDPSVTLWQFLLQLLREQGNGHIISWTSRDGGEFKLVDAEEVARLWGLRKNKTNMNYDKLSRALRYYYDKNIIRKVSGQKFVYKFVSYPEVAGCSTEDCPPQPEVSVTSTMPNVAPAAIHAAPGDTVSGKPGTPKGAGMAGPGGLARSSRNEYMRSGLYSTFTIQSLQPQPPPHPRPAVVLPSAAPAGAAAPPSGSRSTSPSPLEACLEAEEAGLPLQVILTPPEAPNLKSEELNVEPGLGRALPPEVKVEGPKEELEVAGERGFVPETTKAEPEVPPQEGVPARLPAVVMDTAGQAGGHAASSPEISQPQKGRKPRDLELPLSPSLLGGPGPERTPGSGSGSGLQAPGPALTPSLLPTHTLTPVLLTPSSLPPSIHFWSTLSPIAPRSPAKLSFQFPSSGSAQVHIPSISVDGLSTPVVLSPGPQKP
# In short: as §1
# GABPA = target: T3, GABPA (Homo sapiens, UniProt Q06546 1-454); conditions: protein: recombinant; tags: N-terminal GST; dsDNA, one strand shown
# T3 sequence: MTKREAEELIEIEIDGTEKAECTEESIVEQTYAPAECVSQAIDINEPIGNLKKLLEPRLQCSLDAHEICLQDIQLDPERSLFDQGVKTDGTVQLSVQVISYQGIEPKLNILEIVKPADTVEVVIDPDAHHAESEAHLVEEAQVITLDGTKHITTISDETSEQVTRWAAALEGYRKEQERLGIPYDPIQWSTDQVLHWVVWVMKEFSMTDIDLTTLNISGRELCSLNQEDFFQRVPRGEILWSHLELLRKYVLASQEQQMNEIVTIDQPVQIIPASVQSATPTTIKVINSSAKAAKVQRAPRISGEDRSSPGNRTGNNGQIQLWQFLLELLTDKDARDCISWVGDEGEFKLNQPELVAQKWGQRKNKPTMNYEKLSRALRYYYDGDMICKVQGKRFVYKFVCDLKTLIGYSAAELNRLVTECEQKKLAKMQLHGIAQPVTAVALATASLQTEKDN
# In short: as §1
# ERG = target: T4, ERG (Homo sapiens, UniProt P11308 1-479); conditions: protein: recombinant; tags: N-terminal GST; dsDNA, one strand shown
# T4 sequence: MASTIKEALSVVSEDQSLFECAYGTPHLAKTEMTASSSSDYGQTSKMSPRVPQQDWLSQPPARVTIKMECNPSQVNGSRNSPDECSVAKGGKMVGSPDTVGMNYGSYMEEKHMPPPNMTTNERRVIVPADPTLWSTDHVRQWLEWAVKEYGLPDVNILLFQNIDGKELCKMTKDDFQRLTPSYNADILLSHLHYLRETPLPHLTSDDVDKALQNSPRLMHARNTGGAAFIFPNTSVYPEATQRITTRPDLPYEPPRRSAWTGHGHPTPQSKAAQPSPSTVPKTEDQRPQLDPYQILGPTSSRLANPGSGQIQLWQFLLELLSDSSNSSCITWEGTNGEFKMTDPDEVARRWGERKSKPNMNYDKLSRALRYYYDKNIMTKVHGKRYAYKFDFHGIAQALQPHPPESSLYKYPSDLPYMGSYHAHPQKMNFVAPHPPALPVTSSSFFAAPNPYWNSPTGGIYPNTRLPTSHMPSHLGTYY
# In short: as §1
# ELF1 = ELF1 (Homo sapiens, UniProt P32519 1-619); conditions: protein: recombinant; tags: N-terminal GST; dsDNA, one strand shown
# In short: as §1
# EHF = target: T5, EHF (Homo sapiens, UniProt Q9NZC4 1-300); conditions: protein: recombinant; tags: N-terminal GST; dsDNA, one strand shown
# T5 sequence: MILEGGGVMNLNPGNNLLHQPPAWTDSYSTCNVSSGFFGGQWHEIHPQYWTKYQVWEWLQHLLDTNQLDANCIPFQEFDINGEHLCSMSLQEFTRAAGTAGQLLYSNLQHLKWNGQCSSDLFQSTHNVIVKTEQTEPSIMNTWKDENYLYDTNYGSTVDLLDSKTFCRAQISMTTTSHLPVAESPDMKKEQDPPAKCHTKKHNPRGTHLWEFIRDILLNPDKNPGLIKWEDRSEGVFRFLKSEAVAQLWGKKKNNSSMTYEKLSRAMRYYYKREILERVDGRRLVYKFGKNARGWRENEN
# In short: as §1
# SPI1 = SPI1 (Homo sapiens, UniProt P17947 1-270); conditions: protein: recombinant; tags: N-terminal GST; dsDNA, one strand shown
# In short: as §1
# SPIB = SPIB (Homo sapiens, UniProt Q01892 1-262); conditions: protein: recombinant; tags: N-terminal GST; dsDNA, one strand shown
# In short: as §1
# ELK3 = target: T6, ELK3 (Homo sapiens, UniProt P41970 1-407); conditions: protein: recombinant; tags: N-terminal GST; dsDNA, one strand shown
# T6 sequence: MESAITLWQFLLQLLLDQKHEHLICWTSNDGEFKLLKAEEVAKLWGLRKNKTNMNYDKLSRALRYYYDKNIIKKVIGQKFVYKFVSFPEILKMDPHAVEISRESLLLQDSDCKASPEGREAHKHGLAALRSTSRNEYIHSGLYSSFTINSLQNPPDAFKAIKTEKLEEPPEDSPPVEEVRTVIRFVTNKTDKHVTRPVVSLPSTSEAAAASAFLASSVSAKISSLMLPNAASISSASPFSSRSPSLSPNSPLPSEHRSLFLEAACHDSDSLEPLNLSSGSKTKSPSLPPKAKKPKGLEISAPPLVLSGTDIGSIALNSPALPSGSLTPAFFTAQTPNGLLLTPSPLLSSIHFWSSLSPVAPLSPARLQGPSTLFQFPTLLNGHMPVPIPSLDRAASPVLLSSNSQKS
# In short: as §1
# FEV = target: T7, FEV (Homo sapiens, UniProt Q99581 1-238); conditions: protein: recombinant; tags: N-terminal GST; dsDNA, one strand shown
# T7 sequence: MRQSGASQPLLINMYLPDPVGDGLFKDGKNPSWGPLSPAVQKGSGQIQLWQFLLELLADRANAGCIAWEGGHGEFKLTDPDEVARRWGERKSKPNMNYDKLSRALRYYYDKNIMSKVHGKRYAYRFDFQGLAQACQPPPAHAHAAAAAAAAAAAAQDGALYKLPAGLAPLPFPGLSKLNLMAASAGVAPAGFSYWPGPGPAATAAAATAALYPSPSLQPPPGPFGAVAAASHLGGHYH
# In short: as §1
# ETV5 = ETV5 (Homo sapiens, UniProt P41161 1-510); conditions: protein: recombinant; tags: N-terminal GST; dsDNA, one strand shown
# In short: as §1
# HSF1 = HSF1 (Homo sapiens, UniProt Q00613 1-529); conditions: protein: recombinant; tags: N-terminal GST; chain copies: 3; dsDNA, one strand shown
# In short: as §1
# SPIC = target: T8, SPIC (Homo sapiens, UniProt Q8N5J4 1-248); conditions: protein: recombinant; tags: N-terminal GST; dsDNA, one strand shown
# T8 sequence: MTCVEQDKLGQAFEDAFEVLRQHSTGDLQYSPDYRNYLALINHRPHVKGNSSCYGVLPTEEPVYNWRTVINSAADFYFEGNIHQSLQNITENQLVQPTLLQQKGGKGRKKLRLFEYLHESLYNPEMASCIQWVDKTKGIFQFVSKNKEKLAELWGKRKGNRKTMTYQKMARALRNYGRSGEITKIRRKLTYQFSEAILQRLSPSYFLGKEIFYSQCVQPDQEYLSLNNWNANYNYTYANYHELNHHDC
# In short: as §1
# ELF4 = ELF4 (Homo sapiens, UniProt Q99607 1-663); conditions: protein: recombinant; tags: N-terminal GST; dsDNA, one strand shown
# In short: as §1
# ELK4 = target: T9, ELK4 (Homo sapiens, UniProt P28324-2 1-405); conditions: protein: recombinant; tags: N-terminal GST; dsDNA, one strand shown
# T9 sequence: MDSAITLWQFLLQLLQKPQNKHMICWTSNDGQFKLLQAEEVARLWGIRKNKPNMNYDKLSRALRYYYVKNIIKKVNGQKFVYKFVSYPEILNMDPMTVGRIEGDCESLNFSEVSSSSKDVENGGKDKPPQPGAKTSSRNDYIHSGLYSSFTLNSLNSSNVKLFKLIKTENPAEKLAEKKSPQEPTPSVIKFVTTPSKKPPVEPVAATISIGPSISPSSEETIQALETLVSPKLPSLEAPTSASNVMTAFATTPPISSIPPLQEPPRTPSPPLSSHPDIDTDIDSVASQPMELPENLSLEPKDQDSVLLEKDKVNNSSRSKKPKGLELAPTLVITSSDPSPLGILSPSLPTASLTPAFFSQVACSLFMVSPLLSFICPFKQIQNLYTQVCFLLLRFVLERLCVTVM
# In short: as §1
# ETV2 = target: T10, ETV2 (Homo sapiens, UniProt O00321 1-342); conditions: protein: recombinant; tags: N-terminal GST; dsDNA, one strand shown
# T10 sequence: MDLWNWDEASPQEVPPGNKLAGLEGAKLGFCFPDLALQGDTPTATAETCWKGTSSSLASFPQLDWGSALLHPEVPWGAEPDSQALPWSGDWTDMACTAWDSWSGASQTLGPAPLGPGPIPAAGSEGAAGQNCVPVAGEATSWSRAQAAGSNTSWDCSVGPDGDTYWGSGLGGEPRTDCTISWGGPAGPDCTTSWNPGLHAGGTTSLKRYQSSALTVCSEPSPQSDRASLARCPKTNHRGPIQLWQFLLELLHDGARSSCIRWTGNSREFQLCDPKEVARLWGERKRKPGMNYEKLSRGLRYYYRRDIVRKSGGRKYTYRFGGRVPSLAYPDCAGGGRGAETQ
# In short: as §1
# ELF3 = target: T11, ELF3 (Homo sapiens, UniProt P78545 1-371); conditions: protein: recombinant; tags: N-terminal GST; dsDNA, one strand shown
# T11 sequence: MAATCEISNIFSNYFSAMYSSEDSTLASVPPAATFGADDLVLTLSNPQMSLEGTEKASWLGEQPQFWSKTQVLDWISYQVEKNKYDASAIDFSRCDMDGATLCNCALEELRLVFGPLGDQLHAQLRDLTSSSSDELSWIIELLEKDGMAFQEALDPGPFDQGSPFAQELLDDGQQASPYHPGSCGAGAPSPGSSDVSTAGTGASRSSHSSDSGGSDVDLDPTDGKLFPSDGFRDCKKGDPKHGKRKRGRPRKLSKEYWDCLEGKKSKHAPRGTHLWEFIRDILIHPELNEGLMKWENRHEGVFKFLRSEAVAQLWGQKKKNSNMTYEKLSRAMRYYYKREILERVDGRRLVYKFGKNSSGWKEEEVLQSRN
# In short: as §1
# CRX = CRX (Homo sapiens, UniProt O43186 1-299); conditions: protein: recombinant; tags: N-terminal GST; dsDNA, one strand shown
# In short: as §1
# ETV1 = ETV1 (Homo sapiens, UniProt P50549 1-477); conditions: protein: recombinant; tags: N-terminal GST; dsDNA, one strand shown
# In short: as §1
# ETV5, sequence (P41161 whole entry): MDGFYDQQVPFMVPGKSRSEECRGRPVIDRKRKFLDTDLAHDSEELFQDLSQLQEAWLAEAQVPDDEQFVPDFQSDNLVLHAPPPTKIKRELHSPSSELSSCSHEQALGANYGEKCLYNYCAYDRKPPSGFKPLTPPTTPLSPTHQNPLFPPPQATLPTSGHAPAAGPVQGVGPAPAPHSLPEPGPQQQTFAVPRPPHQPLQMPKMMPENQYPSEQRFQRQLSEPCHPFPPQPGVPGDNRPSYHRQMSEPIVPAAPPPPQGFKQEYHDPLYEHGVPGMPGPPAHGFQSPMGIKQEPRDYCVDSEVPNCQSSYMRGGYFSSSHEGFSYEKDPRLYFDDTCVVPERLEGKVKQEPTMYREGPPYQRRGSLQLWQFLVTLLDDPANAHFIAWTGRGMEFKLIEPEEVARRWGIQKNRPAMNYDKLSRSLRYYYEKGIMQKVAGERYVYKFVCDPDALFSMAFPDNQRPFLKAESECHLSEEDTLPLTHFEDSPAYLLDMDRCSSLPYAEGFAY
# ELF4, sequence (Q99607 whole entry): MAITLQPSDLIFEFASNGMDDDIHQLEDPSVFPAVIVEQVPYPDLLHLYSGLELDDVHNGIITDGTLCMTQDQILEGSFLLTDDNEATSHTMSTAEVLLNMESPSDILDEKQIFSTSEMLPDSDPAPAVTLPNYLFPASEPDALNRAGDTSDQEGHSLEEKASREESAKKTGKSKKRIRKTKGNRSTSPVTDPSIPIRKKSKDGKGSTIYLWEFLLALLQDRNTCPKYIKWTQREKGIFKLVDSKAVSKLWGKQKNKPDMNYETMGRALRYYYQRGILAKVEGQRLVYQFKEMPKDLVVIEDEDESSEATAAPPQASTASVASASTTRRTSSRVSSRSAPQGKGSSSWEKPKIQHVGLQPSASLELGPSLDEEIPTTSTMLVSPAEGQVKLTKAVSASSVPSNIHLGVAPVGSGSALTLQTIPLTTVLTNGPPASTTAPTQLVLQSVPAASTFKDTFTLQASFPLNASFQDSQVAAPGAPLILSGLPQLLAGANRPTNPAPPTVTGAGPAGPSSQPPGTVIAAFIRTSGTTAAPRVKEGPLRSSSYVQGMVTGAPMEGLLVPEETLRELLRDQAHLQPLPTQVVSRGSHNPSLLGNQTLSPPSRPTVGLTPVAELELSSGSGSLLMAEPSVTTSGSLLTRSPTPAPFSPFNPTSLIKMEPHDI
# ETV1, sequence (P50549 whole entry): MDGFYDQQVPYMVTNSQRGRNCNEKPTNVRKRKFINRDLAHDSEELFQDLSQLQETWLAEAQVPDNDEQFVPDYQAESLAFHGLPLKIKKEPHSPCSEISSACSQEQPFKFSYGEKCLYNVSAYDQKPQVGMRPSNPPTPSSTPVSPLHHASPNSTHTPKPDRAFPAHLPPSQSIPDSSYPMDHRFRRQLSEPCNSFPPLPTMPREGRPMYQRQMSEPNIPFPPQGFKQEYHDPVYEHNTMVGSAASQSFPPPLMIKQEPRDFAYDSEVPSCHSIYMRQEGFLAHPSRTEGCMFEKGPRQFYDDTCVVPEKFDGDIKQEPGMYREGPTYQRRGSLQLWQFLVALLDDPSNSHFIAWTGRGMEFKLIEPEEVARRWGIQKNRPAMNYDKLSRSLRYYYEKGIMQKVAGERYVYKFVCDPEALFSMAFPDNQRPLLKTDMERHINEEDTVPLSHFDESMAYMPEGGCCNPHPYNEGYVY
# ELF1, sequence (P32519 whole entry): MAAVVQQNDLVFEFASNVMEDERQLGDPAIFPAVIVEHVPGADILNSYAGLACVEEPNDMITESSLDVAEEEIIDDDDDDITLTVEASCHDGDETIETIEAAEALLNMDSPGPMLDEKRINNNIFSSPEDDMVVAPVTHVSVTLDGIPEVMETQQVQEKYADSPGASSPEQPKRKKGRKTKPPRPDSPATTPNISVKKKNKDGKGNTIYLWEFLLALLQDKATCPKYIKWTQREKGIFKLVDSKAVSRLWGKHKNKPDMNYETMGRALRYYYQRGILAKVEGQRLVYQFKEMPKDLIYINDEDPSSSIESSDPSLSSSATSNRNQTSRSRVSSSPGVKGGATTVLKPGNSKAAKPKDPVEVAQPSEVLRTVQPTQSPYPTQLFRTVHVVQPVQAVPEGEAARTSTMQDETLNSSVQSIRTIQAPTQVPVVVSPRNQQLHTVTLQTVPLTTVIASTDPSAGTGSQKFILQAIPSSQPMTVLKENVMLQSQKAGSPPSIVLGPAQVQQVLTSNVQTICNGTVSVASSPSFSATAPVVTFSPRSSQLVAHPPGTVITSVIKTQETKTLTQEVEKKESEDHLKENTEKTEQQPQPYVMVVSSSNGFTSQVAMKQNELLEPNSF
# CRX, sequence (O43186 whole entry): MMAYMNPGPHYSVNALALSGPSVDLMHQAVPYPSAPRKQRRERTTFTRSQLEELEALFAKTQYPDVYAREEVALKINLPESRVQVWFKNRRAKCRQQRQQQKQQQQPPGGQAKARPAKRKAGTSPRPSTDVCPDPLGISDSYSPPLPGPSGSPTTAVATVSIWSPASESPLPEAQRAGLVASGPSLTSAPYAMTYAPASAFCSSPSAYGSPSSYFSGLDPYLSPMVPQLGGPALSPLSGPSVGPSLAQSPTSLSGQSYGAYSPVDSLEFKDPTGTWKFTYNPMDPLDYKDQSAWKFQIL
# SPIB, sequence (Q01892 whole entry): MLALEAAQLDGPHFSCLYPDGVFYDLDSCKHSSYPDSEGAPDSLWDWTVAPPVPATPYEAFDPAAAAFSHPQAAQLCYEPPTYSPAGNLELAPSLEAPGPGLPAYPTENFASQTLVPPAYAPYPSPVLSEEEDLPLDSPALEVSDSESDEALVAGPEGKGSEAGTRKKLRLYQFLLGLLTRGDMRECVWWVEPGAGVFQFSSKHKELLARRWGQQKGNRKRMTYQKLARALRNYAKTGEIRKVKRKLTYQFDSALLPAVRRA
# HSF1, sequence (Q00613 whole entry): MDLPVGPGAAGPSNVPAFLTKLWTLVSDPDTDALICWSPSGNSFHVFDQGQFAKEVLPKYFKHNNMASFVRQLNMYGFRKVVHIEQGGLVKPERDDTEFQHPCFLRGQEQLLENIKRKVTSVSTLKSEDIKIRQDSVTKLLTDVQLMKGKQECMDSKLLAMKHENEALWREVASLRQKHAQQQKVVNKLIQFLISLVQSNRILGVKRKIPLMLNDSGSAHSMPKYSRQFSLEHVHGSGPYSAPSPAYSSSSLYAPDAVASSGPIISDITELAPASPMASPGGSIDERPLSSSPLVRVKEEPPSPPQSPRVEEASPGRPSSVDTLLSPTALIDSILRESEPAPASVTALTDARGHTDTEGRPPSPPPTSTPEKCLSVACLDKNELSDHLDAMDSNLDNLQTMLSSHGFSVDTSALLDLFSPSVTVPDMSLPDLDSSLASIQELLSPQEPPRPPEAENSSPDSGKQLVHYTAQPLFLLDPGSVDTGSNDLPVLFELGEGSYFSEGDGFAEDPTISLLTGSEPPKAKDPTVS
sequence,measurement,setting,value
ATTTGC,binding signal,FLI1,"1.3 fold enrichment (6-mer frequency, TF over GST control)"
same,binding signal,ELK1,"1.36 fold enrichment (6-mer frequency, TF over GST control)"
same,binding signal,GABPA,"1.34 fold enrichment (6-mer frequency, TF over GST control)"
same,binding signal,ERG,"1.32 fold enrichment (6-mer frequency, TF over GST control)"
same,binding signal,ELF1,"1.34 fold enrichment (6-mer frequency, TF over GST control)"
same,binding signal,EHF,"1.17 fold enrichment (6-mer frequency, TF over GST control)"
same,binding signal,SPI1,"1.41 fold enrichment (6-mer frequency, TF over GST control)"
same,binding signal,SPIB,"1.32 fold enrichment (6-mer frequency, TF over GST control)"
same,binding signal,ELK3,"1.2 fold enrichment (6-mer frequency, TF over GST control)"
same,binding signal,FEV,"1.29 fold enrichment (6-mer frequency, TF over GST control)"
same,binding signal,ETV5,"1.4 fold enrichment (6-mer frequency, TF over GST control)"
same,binding signal,HSF1,"1.47 fold enrichment (6-mer frequency, TF over GST control)"
same,binding signal,SPIC,"1.29 fold enrichment (6-mer frequency, TF over GST control)"
same,binding signal,ELF4,"1.23 fold enrichment (6-mer frequency, TF over GST control)"
same,binding signal,ELK4,"1.3 fold enrichment (6-mer frequency, TF over GST control)"
same,binding signal,ETV2,"1.23 fold enrichment (6-mer frequency, TF over GST control)"
same,binding signal,ELF3,"1.33 fold enrichment (6-mer frequency, TF over GST control)"
same,binding signal,CRX,"1.5 fold enrichment (6-mer frequency, TF over GST control)"
same,binding signal,ETV1,"1.38 fold enrichment (6-mer frequency, TF over GST control)"

# Reference: article PMC7862700, “An all-to-all approach to the identification of sequence-specific readers for epigenetic DNA modifications on cytosine”
